For assay [1], the system named is Vero E6 infected with SARS-CoV-2. Nature of the assay: morphology score (similarity to uninfected cells); higher = more like uninfected cells. Conditions: 24 h.
Assay [2] has the same test system. Nature of the assay: SARS-CoV-2 infection rate relative to infected DMSO; higher = more infection, active = 60 or less. The note with it: 24 h.

In assay [1], `COc1ccccc1N1CCN(CCCCNC(=O)c2ccc(-c3ccc(C(C)=O)cc3)cc2)CC1` (10 µM) had a morphology score of -0.218. In addition, the SARS-CoV-2 infection rate in assay [2] was 113% (inactive).

On to `Cc1nc(N)sc1CCN` [amthamine] (10 µM), for which the morphology score in assay [1] worked out at 0.148. Moreover, the SARS-CoV-2 infection rate in assay [2] was 92.5% (inactive).

The compound `CC(=O)C1=C(O)C=C2Oc3c(C(C)=O)c(O)c(C)c(O)c3C2(C)C1=O` (stereo not drawn) [usniacin-(+)] (10 µM) had a morphology score in assay [1] of 0.117. In assay [2], the SARS-CoV-2 infection rate is 108% (inactive).

Compound `COc1cc([C@@H]2c3cc4c(cc3[C@@H](O[C@@H]3O[C@@H]5CO[C@@H](c6cccs6)O[C@H]5[C@H](O)[C@H]3O)[C@H]3COC(=O)[C@H]23)OCO4)cc(OC)c1O` [teniposide] (10 µM) registered a morphology score in assay [1] of -0.0983. Besides, in assay [2], the SARS-CoV-2 infection rate is 111% (inactive).

In assay [1], `C[C@@H]1CN(CC(=O)Nc2ccc3c(c2)Cc2cccc(-c4cc(=O)cc(N5CCOCC5)o4)c2S3)C[C@H](C)O1` (10 µM) came in with a morphology score of 0.618. In addition, in assay [2], the SARS-CoV-2 infection rate was 60% (active).

With `COc1ccc2[nH]c(I)c(CCNC(C)=O)c2c1` [2-iodomelatonin] (10 µM), in assay [1], the morphology score came to 0.0455. Further, in assay [2], the SARS-CoV-2 infection rate is 88% (inactive).

As to `Cc1cc(-c2ncc(CC(=O)Nc3ccc(-c4cnccn4)cn3)cc2C)ccn1` (10 µM), the morphology score in assay [1] is -0.0828. In addition, the SARS-CoV-2 infection rate in assay [2] was 111% (inactive).

Compound `O=C(O)COc1ccc(OCCNC[C@H](O)COc2ccccc2)cc1` (10 µM) had a morphology score in assay [1] of -0.002. The SARS-CoV-2 infection rate in assay [2] was 104% (inactive).

In assay [1], `C#CCOC(=O)C1=CCCN(C)C1` [arecaidine-propargyl-ester] (10 µM) showed a morphology score of 0.0331. The SARS-CoV-2 infection rate in assay [2] was 93.5% (inactive).

The compound `CC(=O)Nc1ccc(OCC(O)CNC(C)C)cc1` (stereo not drawn) [practolol] (10 µM) gave a morphology score in assay [1] of -0.0762. In assay [2], the SARS-CoV-2 infection rate is 106% (inactive).

`CCCC(=O)Nc1ccc(OCC(O)CNC(C)C)c(C(C)=O)c1` (stereo not drawn) [acebutolol] (10 µM) had a morphology score in assay [1] of -0.0282. Further, the SARS-CoV-2 infection rate in assay [2] is 113% (inactive).

In assay [1], `Cc1ccc(-c2ncc[nH]2)cc1NC(=O)c1ccc(OCc2ccccn2)cc1` (10 µM) yielded a morphology score of 0.0587. Further, the SARS-CoV-2 infection rate in assay [2] was 97% (inactive).

Compound `Nc1ncc2c(n1)CC(c1ccco1)CC2=O` (stereo not drawn) (10 µM) came in with a morphology score in assay [1] of 0.0161. Besides, the SARS-CoV-2 infection rate in assay [2] is 99% (inactive).

In assay [1], `O[C@@](Cc1nc(CC2(C(F)(F)F)CC2)c[nH]1)(c1ccc(-n2cccn2)cc1)C(F)(F)F` (10 µM) registered a morphology score of 0.03. Also, the SARS-CoV-2 infection rate in assay [2] is 112% (inactive).

Compound `CNC(=O)c1c(-c2ccc(F)cc2)oc2cc(N(CCO)S(C)(=O)=O)c(C3CC3)cc12` [nesbuvir] (10 µM) registered a morphology score in assay [1] of 0.111. In addition, the SARS-CoV-2 infection rate in assay [2] is 104% (inactive).

`O=C(Nc1ccc(Cl)cc1)Nc1cccc(-c2cccc(N3CCCC3)n2)c1` (10 µM): the morphology score in assay [1] came out at 0.00797. Moreover, the SARS-CoV-2 infection rate in assay [2] was 92.5% (inactive).

As to `CCCCCCCCCCOc1cc2c(O)c(C(=O)OCC)cnc2cc1OCC` [decoquinate] (10 µM), the morphology score in assay [1] came out at 0.147. Further, in assay [2], the SARS-CoV-2 infection rate is 101% (inactive).

Regarding `CC(=O)O[C@]1(C(C)=O)CC[C@H]2[C@@H]3CCC4=CC(=O)CC[C@]4(C)[C@H]3CC[C@@]21C` [hydroxyprogesterone-acetate] (10 µM), the morphology score in assay [1] is 0.0136. For the same compound, the SARS-CoV-2 infection rate in assay [2] was 104% (inactive).

Take `OCCCNc1ccccc1` [3-anilinopropan-1-ol] (10 µM): the morphology score in assay [1] was -0.164. For the same compound, the SARS-CoV-2 infection rate in assay [2] is 110% (inactive).

In the case of `CCC(=O)OCC(=O)[C@@]1(OC(=O)CC)[C@H](C)C[C@H]2[C@H]3[C@H]([C@@H](O)C[C@@]21C)[C@@]1(C)C=CC(=O)C=C1C[C@H]3Cl` [alclometasone-dipropionate] (10 µM), the morphology score in assay [1] stood at 0.139. Besides, in assay [2], the SARS-CoV-2 infection rate was 98% (inactive).

Consider `CCCCOC(=O)c1ccccc1Nc1cccc(C(F)(F)F)c1` [ufenamate] (10 µM), for which, in assay [1], the morphology score was found to be 0.129. For the same compound, in assay [2], the SARS-CoV-2 infection rate was 100% (inactive).

Compound `CCN(c1cc(C#CCN2CCOCC2)cc(C(=O)NCc2c(C)cc(C)[nH]c2=O)c1C)[C@H]1CC[C@H](N(C)CCOC)CC1` (10 µM) had a morphology score in assay [1] of 0.163. Moreover, the SARS-CoV-2 infection rate in assay [2] was 100% (inactive).

As for `COc1cc2c(cc1Cc1cccc(Cl)c1F)c(=O)c(C(=O)O)cn2[C@H](CO)C(C)C` [elvitegravir] (10 µM), the morphology score in assay [1] worked out at 0.0588. Further, the SARS-CoV-2 infection rate in assay [2] was 107% (inactive).

Take `O=C(O)c1ccc(-n2nc(-c3ccccc3O)nc2-c2ccccc2O)cc1` [deferasirox] (0.833333 µM): in assay [1], the morphology score was 0.0304. In assay [2], the SARS-CoV-2 infection rate was 114% (inactive).

As to `CCn1c2ccccc2c2cc(CNC)ccc21` (10 µM), in assay [1], the morphology score came to 0.514. In assay [2], the SARS-CoV-2 infection rate is 56% (active).

As for `CCN(CCCCOC(=O)c1ccc(OC)c(OC)c1)C(C)Cc1ccc(OC)cc1` (stereo not drawn) [mebeverine] (10 µM), the morphology score in assay [1] was found to be 0.178. Besides, the SARS-CoV-2 infection rate in assay [2] was 94.5% (inactive).

In turn, `CCN(CC)CCOc1ccc(Nc2ncc3cc(-c4c(Cl)cccc4Cl)c(=O)n(C)c3n2)cc1` (10 µM) came in with a morphology score in assay [1] of -0.126. In addition, the SARS-CoV-2 infection rate in assay [2] was 123% (inactive).

`Nc1nc2ccc(Cl)cc2c2nc(-c3ccco3)nn12` (10 µM) had a morphology score in assay [1] of 0.125. In addition, the SARS-CoV-2 infection rate in assay [2] was 108% (inactive).

Take `CCCCCCCCCCCCCCCCCCOP(=O)([O-])OC1CC[N+](C)(C)CC1` [perifosine] (10 µM): the morphology score in assay [1] stood at 0.116. In addition, the SARS-CoV-2 infection rate in assay [2] is 104% (inactive).

The values above are taken from the supplement of paper PMC13380429.
